Data taken from PubChem BioAssay (EPA / NIEHS).
Several values for one entry are separate records, joined by “and”; a condition that tells them apart may be missing. Equal entries are not always repeated. Inconclusive results are not listed. Some compounds were tested as several samples or in several runs, with calls that do not always agree. Activity calls are given as the source filed them. The calls were made as follows: active = hit-call score of the fitted dose curve at least 0.9, where 1 is the maximum; inconclusive = response in the unintended direction; inactive = score below 0.9.

These molecules were tested against rat CYP2C11, Cyp2c11 (gene 29277) (UniProt P08683) (assay: NVS_ADME_rCYP2C11: NovaScreen (NVS) CYP450-related Enzyme Activity (ADME) Assay for rat CYP2C11 (AID 2283118)).
Sequence of rat CYP2C11, Cyp2c11 (gene 29277) (P08683 whole entry, looked up): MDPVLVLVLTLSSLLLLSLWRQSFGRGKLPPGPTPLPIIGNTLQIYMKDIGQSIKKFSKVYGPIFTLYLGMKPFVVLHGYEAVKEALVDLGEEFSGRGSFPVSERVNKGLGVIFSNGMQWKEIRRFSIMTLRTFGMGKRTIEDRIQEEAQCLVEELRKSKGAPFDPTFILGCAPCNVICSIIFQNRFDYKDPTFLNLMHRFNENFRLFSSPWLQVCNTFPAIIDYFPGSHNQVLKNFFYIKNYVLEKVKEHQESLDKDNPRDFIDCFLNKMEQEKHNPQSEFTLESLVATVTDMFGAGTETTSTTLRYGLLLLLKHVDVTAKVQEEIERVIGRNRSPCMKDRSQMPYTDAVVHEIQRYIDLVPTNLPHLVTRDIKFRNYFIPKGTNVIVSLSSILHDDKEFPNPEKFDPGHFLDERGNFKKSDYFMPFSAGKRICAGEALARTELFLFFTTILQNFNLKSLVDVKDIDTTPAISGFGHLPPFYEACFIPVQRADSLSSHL
In short: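 Screened first at 10 uM in duplicate, hits followed by concentration-response. Recombinant rat enzyme activity monitored by fluorescence 0.33 h post-dosing, normalised to acetonitrile negative control.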

Row | Compound | AC50 | outcome
1 | Cc1ccc(-c2c(Cl)nc(C#N)n2S(=O)(=O)N(C)C)cc1 | 6130 nM (active) | 
2 | COc1ccc(C(c2ccc(OC)cc2)C(Cl)(Cl)Cl)cc1 |  | inactive
3 | Fc1ccc(Oc2ccnc3cc(Cl)cc(Cl)c23)cc1 | 15600 nM (active) | 
4 | OC(c1ccc(Cl)cc1)(c1cncnc1)c1ccccc1Cl (stereo not drawn) | 6580 nM (active) | 
5 | CCCC1COC(Cn2cncn2)(c2ccc(Cl)cc2Cl)O1 (stereo not drawn) | 1450 nM (active) | 
6 | N#CC(CCc1ccc(Cl)cc1)(Cn1cncn1)c1ccccc1 (stereo not drawn) | 267 nM (active) | 
7 | CCOP(=S)(OCC)SCn1c(=O)oc2cc(Cl)ccc21 | 993 nM (active) | 
8 | CC1COC(Cn2cncn2)(c2ccc(Oc3ccc(Cl)cc3)cc2Cl)O1 (stereo not drawn) | 1730 nM (active) | 
9 | COC(=O)N(OC)c1ccccc1COc1ccn(-c2ccc(Cl)cc2)n1 | 809 nM (active) | 
10 | CCCN(CCC)c1c([N+](=O)[O-])cc(S(N)(=O)=O)cc1[N+](=O)[O-] |  | inactive
11 | CO/C=C(/C(=O)OC)c1ccccc1Oc1cc(Oc2ccccc2C#N)ncn1 | 2810 nM (active) | 
12 | CS/C(C)=N/OC(=O)N(C)SN(C)C(=O)O/N=C(\C)SC | 3660 nM (active) | 
13 | CCOC(=O)CC(SP(=S)(OC)OC)C(=O)OCC (stereo not drawn) | 399 nM (active) | 

What follows are molecules tested against rat CYP2C12, Cyp2c12 (gene 25011) (UniProt P11510) (assay: NVS_ADME_rCYP2C12: NovaScreen (NVS) CYP450-related Enzyme Activity (ADME) Assay for rat CYP2C12 (AID 2283119)).
Sequence of rat CYP2C12, Cyp2c12 (gene 25011) (P11510 whole entry, looked up): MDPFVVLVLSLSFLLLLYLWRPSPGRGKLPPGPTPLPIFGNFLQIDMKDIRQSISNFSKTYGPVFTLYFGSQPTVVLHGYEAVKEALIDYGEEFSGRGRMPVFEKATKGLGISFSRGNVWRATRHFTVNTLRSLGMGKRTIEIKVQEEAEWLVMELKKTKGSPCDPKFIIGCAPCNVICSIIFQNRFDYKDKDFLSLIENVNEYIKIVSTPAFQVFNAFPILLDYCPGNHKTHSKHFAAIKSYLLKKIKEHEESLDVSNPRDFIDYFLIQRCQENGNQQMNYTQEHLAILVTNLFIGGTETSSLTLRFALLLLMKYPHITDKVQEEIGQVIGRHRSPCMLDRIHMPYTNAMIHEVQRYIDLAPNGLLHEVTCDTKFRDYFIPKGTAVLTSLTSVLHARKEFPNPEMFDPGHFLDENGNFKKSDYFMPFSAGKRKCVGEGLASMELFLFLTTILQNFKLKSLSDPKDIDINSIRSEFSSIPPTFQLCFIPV
Experimental: NVS_ADME_rCYP2C12 is a biochemical, single-readout assay that uses extracted gene-proteins in a cell-free assay. Measurements were taken 0.5 hour after chemical dosing in a 96-well plate.NVS_ADME_rCYP2C12 is one of one assay component(s) measured or calculated from the NVS_ADME_rCYP2C12 assay. It is designed to make measurements of enzyme activity, a form of enzyme reporter, as detected with fluorescence intensity signals by Fluorescence technology.Data from the assay component NVS_ADME_rCYP2C12 was analyzed into 1 assay endpoint. This assay endpoint, NVS_ADME_rCYP2C12, was analyzed in the positive analysis fitting direction relative to Acetonitrile as the negative control and baseline of activity. Using a type of enzyme reporter, loss-of-signal activity can be used to understand changes in the enzymatic activity as they relate to the gene Cyp2c12. Furthermore, this assay endpoint can be referred to as a primary readout, because this assay has produced multiple assay endpoints where this one serves a enzymatic activity function. To generalize the intended target to other relatable targets, this assay endpoint is annotated to the cyp intended target family, where the subfamily is xenobiotic metabolism.
Binding assays used specific radioligands (tritiated, iodinated) with non-radioactive competitive displacement ligands in agonist or antagonist protocols (as indicated) and various reference compounds and inhibitors to titrate specific binding to receptors and transporters. Most enzyme assays (CYPs, kinases, phosphatases, proteases, HDACs) used recombinant protein and specific substrates (fluorescence mostly, some colorimetric and radioactive) and inhibitors, followed by a biochemical separation of substrate and product. All assays for the biochemical HTS were initially run in duplicate at a single concentration (10 uM for CYP450 assays and 25 uM for all others). […] Each assay was run with positive and negative controls, and concurrent controls on every plate. The follow-up (secondary) screen tested active chemical-pairs in concentration series, as well as a few additional assays not tested in the primary screen, some selected negative inactives, and several cases re-run in the concentration series for confirmatory purposes.

Row | Compound | outcome | AC50
14 | COc1ccc(C(c2ccc(OC)cc2)C(Cl)(Cl)Cl)cc1 | inactive | 
15 | OC(c1ccc(Cl)cc1)(c1cncnc1)c1ccccc1Cl (stereo not drawn) |  | 3990 nM (active)
16 | N#CC(CCc1ccc(Cl)cc1)(Cn1cncn1)c1ccccc1 (stereo not drawn) |  | 250 nM (active)
17 | CN(C)C(=S)SSC(=S)N(C)C |  | 1980 nM (active)
18 | CCOP(=S)(OCC)SCn1c(=O)oc2cc(Cl)ccc21 |  | 2170 nM (active)
19 | CC1COC(Cn2cncn2)(c2ccc(Oc3ccc(Cl)cc3)cc2Cl)O1 (stereo not drawn) |  | 1080 nM (active)
20 | CCCN(CCC)c1c([N+](=O)[O-])cc(S(N)(=O)=O)cc1[N+](=O)[O-] |  | 3080 nM (active)
21 | CS/C(C)=N/OC(=O)N(C)SN(C)C(=O)O/N=C(\C)SC |  | 1120 nM (active)
22 | CCOC(=O)CC(SP(=S)(OC)OC)C(=O)OCC (stereo not drawn) |  | 6050 nM (active)

What follows are molecules tested on rat CYP2C6, gene 293989 (assay: NVS_ADME_rCYP2C6: NovaScreen (NVS) CYP450-related Enzyme Activity (ADME) Assay for rat CYP2C6 (AID 2283120)).
In short: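 Compounds first tested in duplicate at 10 uM, hits (e.g. 30% inhibition) re-run in singleton dose series to a 20 uM top concentration. Enzyme activity of recombinant rat CYP2C6 measured via fluorescent substrate turnover after 1 h; acetonitrile baseline.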

Row | Compound | AC50
23 | COc1ccc(C(c2ccc(OC)cc2)C(Cl)(Cl)Cl)cc1 | 9600 nM (active)
24 | OC(c1ccc(Cl)cc1)(c1cncnc1)c1ccccc1Cl (stereo not drawn) | 1390 nM (active)
25 | CCCC1COC(Cn2cncn2)(c2ccc(Cl)cc2Cl)O1 (stereo not drawn) | 2450 nM (active)
26 | N#CC(CCc1ccc(Cl)cc1)(Cn1cncn1)c1ccccc1 (stereo not drawn) | 1440 nM (active)
27 | CN(C)C(=S)SSC(=S)N(C)C | 1280 nM (active)
28 | CCOP(=S)(OCC)SCn1c(=O)oc2cc(Cl)ccc21 | 336 nM (active)
29 | CC1COC(Cn2cncn2)(c2ccc(Oc3ccc(Cl)cc3)cc2Cl)O1 (stereo not drawn) | 1560 nM (active)
30 | CCCN(CCC)c1c([N+](=O)[O-])cc(S(N)(=O)=O)cc1[N+](=O)[O-] | 7630 nM (active)
31 | CO/C=C(/C(=O)OC)c1ccccc1Oc1cc(Oc2ccccc2C#N)ncn1 | 2120 nM (active)
32 | CS/C(C)=N/OC(=O)N(C)SN(C)C(=O)O/N=C(\C)SC | 3630 nM (active)
33 | CCOC(=O)CC(SP(=S)(OC)OC)C(=O)OCC (stereo not drawn) | 50.1 nM (active)

Each molecule was assayed against rat CYP2C13, Cyp2c13 (gene 171521) (UniProt P20814) (assay: NVS_ADME_rCYP2C13: NovaScreen (NVS) CYP450-related Enzyme Activity (ADME) Assay for rat CYP2C13 (AID 2283121)).
Sequence of rat CYP2C13, Cyp2c13 (gene 171521) (P20814 whole entry, looked up): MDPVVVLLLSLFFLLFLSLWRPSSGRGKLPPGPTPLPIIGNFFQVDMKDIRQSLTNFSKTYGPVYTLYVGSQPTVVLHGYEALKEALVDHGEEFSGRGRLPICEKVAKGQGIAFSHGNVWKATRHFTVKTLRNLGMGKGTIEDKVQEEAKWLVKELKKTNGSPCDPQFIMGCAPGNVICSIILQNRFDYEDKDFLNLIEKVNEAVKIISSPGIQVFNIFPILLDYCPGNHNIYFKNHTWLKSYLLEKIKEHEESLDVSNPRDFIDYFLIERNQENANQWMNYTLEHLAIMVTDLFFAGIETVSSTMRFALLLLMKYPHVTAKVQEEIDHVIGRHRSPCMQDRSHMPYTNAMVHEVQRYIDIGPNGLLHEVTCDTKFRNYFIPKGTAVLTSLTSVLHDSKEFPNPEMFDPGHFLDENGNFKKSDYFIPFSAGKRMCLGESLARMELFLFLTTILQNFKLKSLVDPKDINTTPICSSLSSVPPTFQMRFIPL
In short: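 Inhibition is read as decreased fluorescent product formation, referenced to acetonitrile vehicle. Cell-free recombinant rat Cyp2c13 reaction ran 0.75 hour; compounds first at 10 uM in duplicate, then concentration series for actives.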

Row | Compound | outcome | AC50
34 | COc1ccc(C(c2ccc(OC)cc2)C(Cl)(Cl)Cl)cc1 | inactive | 
35 | CON(C)C(=O)Nc1ccc(Cl)c(Cl)c1 |  | 8.64 µM (active) and 6.6 µM (active)
36 | CN(C)C(=S)SSC(=S)N(C)C |  | 0.991 µM (active)
37 | CCOP(=S)(OCC)SCn1c(=O)oc2cc(Cl)ccc21 |  | 2.09 µM (active)
38 | CNC(=S)S | inactive | 
39 | CC1COC(Cn2cncn2)(c2ccc(Oc3ccc(Cl)cc3)cc2Cl)O1 (stereo not drawn) |  | 1.43 µM (active)
40 | O=C(Nc1ccccc1)Nc1ccnc(Cl)c1 |  | 10 µM (active)
41 | CCOC(=O)CC(SP(=S)(OC)OC)C(=O)OCC (stereo not drawn) |  | 8.12 µM (active)

What follows are molecules tested against rat CYP2D2, Cyp2d26 (gene 25053) (UniProt P10634) (assay: NVS_ADME_rCYP2D2: NovaScreen (NVS) CYP450-related Enzyme Activity (ADME) Assay for rat CYP2D2 (AID 2283124)).
Sequence of rat CYP2D2, Cyp2d26 (gene 25053) (P10634 whole entry, looked up, canonical isoform): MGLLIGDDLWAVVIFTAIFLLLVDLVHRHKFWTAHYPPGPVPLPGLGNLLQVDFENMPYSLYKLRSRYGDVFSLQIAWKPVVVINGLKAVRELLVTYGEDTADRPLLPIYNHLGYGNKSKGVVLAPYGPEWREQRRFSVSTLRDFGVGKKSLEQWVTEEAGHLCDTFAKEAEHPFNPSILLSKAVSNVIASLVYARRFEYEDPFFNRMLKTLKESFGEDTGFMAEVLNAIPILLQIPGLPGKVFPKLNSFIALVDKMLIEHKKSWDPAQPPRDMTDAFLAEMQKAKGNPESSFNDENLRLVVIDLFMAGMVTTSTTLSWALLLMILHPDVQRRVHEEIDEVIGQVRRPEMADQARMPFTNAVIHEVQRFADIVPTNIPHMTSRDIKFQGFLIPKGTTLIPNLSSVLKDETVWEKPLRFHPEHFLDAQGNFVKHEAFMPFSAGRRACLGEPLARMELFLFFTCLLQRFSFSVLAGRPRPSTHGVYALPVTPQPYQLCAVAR
In short: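 Single-concentration duplicate testing at 10 uM, followed by concentration-response (top 20 uM) for chemicals passing threshold. Enzyme activity of the recombinant rat isoform measured by fluorescence after 0.75 h, acetonitrile as baseline.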

Row | Compound | AC50 | outcome
42 | Cc1ccc(-c2c(Cl)nc(C#N)n2S(=O)(=O)N(C)C)cc1 | 4.31 µM (active) | 
43 | C#CCOS(=O)OC1CCCCC1Oc1ccc(C(C)(C)C)cc1 (stereo not drawn) | 10 µM (active) | 
44 | COc1ccc(C(c2ccc(OC)cc2)C(Cl)(Cl)Cl)cc1 |  | inactive
45 | OC(c1ccc(Cl)cc1)(c1cncnc1)c1ccccc1Cl (stereo not drawn) | 6.92 µM (active) | 
46 | CCCC1COC(Cn2cncn2)(c2ccc(Cl)cc2Cl)O1 (stereo not drawn) | 7.44 µM (active) and 7.78 µM (active) | 
47 | CCOP(=S)(OCC)SCn1c(=O)oc2cc(Cl)ccc21 | 2.07 µM (active) | 
48 | CC1COC(Cn2cncn2)(c2ccc(Oc3ccc(Cl)cc3)cc2Cl)O1 (stereo not drawn) | 1.4 µM (active) | 
49 | CCCN(CCC)c1c([N+](=O)[O-])cc(S(N)(=O)=O)cc1[N+](=O)[O-] | 1.3 µM (active) | 
50 | CCOC(=O)C(Cl)Cc1cc(-n2nc(C)n(C(F)F)c2=O)c(F)cc1Cl (stereo not drawn) |  | inactive
51 | COC(=O)C(C)Oc1ccc(Oc2ccc(Cl)cc2Cl)cc1 (stereo not drawn) | 7.38 µM (active) and 10 µM (active) | inactive
52 | CCOC(=O)CC(SP(=S)(OC)OC)C(=O)OCC (stereo not drawn) | 6.28 µM (active) | 
